Test results reported in PubChem BioAssay (NCI).
About 79,000 compounds went through this panel and 15% of them were active in at least one assay; those are over-represented in the sample as a whole. Calls of active or inactive are those of the source. No stated cut-off is given here; in the data, active means growth inhibition above about 70%; inactive means the rest.

Experiments:
[1] = NCI Yeast Anticancer Drug Screen. Data for the mec2-1 strain (AID 157); conditions: S. cerevisiae mec2-1 strain, stronger effect = higher value
Method in brief: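 Growth inhibition is read against vehicle-treated controls after compound exposure of the mec2-1 yeast strain, which is defective in DNA damage repair or cell cycle control.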

[2] = NCI Yeast Anticancer Drug Screen. Data for the rad14 strain (AID 159);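 further: 0% = growth of vehicle-treated control cultures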; conditions: S. cerevisiae rad14 strain growth inhibition, stronger effect = higher value
Method in brief: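 Test compounds were applied to a repair-deficient yeast strain. Its growth was then compared with that of cultures given vehicle alone, and inhibition was expressed relative to those controls.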

[3] = NCI Yeast Anticancer Drug Screen. Data for the sgs1 mgt1 strain (AID 161);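 further: 0% = growth of cultures given vehicle only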; conditions: S. cerevisiae sgs1 mgt1 strain, stronger effect = higher value
Method in brief: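 Yeast cells carrying a defined DNA-repair defect were exposed to test compounds. Growth inhibition was measured relative to vehicle-treated controls.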

[4] = NCI Yeast Anticancer Drug Screen. Data for the CLN2oe strain (AID 163);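 further: 0% = growth of vehicle-only control cultures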; conditions: S. cerevisiae CLN2oe strain, stronger effect = higher value
Method in brief: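 Compound-treated yeast; growth vs vehicle ctrl = % inhibition. Genetically altered strain (cell-cycle control).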

[5] = NCI Yeast Anticancer Drug Screen. Data for the cln2 rad14 strain (AID 165);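 further: 0% = growth equal to vehicle treated cultures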; conditions: S. cerevisiae cln2 rad14 strain, stronger effect = higher value
Method in brief: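 Growth inhibition, relative to vehicle-treated controls, is the read-out. The test organism is a yeast strain with defined genetic alterations, cln2 rad14.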

[6] = NCI Yeast Anticancer Drug Screen. Data for the bub3 strain (AID 167); conditions: S. cerevisiae bub3 mutant strain, stronger effect = higher value
Method in brief: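 Yeast carrying a defined mutation is treated with each compound, and growth is compared with that of vehicle-exposed cells to give inhibition.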

[7] = NCI Yeast Anticancer Drug Screen. Data for the mlh1 strain (AID 171);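 further: 0% = growth of vehicle-treated control cultures of the same strain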; conditions: S. cerevisiae mlh1 strain growth inhibition, stronger effect = higher value
Method in brief: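 Compounds are applied to a genetically altered yeast strain, and its growth is compared with that of vehicle-treated cultures to give percent inhibition.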

[8] = NCI Yeast Anticancer Drug Screen. Data for the sgs1 strain (AID 173);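 further: 0% = growth of vehicle-only control cultures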; conditions: S. cerevisiae sgs1 mutant, stronger effect = higher value
Method in brief: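 Compounds applied to genetically altered yeast; growth compared with vehicle-treated cultures to give % inhibition.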

[9] = NCI Yeast Anticancer Drug Screen. Data for the mlh1 rad18 strain (AID 175); conditions: S. cerevisiae mlh1 rad18 strain growth inhibition, stronger effect = higher value
Method in brief: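 Cells of a genetically altered yeast strain, deficient in DNA damage repair, were treated with compound. Their growth was then compared with that of vehicle-treated cultures to give inhibition.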

[10] = NCI Yeast Anticancer Drug Screen. Data for the rad18 strain (AID 177); conditions: S. cerevisiae rad18 mutant growth inhibition, stronger effect = higher value
Method in brief: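 Compounds are applied to a repair-deficient yeast strain, and growth is compared with that of vehicle-treated cultures to give percent inhibition.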

[11] = NCI Yeast Anticancer Drug Screen. Data for the rad52 strain (AID 147);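 further: 0% = growth of vehicle-treated control cultures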; conditions: S. cerevisiae rad52 mutant growth inhibition, stronger effect = higher value
Method in brief: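 DNA repair-defective yeast; compound exposure; growth scored against vehicle controls.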

[12] = NCI Yeast Anticancer Drug Screen. Data for the wt1 strain (AID 149);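 further: 0% = growth of vehicle-treated wt1 cultures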; conditions: S. cerevisiae wt1 strain (SPY 50644) growth inhibition, stronger effect = higher value
Method in brief: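 wt1 yeast, compound-treated; % growth inhibition vs vehicle control.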

[13] = NCI Yeast Anticancer Drug Screen. Data for the rad50EPP+ strain (AID 151);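 further: 0% = growth of vehicle-treated control cultures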; conditions: S. cerevisiae rad50 mutant strain, stronger effect = higher value
Method in brief: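 rad50EPP+ yeast treated with test compounds. Readout: growth vs vehicle control.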

[14] = NCI Yeast Anticancer Drug Screen. Data for the mgt1 strain (AID 153); conditions: S. cerevisiae mgt1 mutant growth inhibition, stronger effect = higher value
Method in brief: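 Growth inhibition relative to vehicle controls was scored for the mgt1 yeast strain after compound exposure.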

[15] = NCI Yeast Anticancer Drug Screen. Data for the wt2 strain (AID 169);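 further: 0% = growth of vehicle-treated yeast cultures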; conditions: S. cerevisiae wt2 strain growth inhibition, stronger effect = higher value
Method in brief: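 Compound exposure of yeast; growth compared with vehicle controls; inhibition reported.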

[16] = NCI Yeast Anticancer Drug Screen. Data for the rad50 strain (AID 155);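 further: 0% = growth of vehicle-only cultures of the same strain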; conditions: S. cerevisiae rad50 strain growth inhibition, stronger effect = higher value
Method in brief: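 Genetically altered yeast (DNA repair pathway); compound treatment; growth inhibition vs vehicle ctrl.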

[17] = at 5.0 µM (retest, dose inferred, filed as 0.5)
[18] = at 50.0 µM (retest, dose inferred, filed as 5.0)

Measured: growth inhibition

CC(C)OC(=O)NNc1cc(Cl)ccc1Cl
inactive: [2]; at 1.2 µM -4% | [2]; at 3.7 µM 3% | [2]; at 11.0 µM 20% | [2]; at 33.0 µM 48% | [3]; [17] 17% | [3]; [18] 48% | [3]; at 50.0 µM 44.2% | [4]; at 1.2 µM -1% | [4]; at 3.7 µM 4% | [4]; at 11.0 µM 29% | [4]; at 33.0 µM 50% | [4]; at 100.0 µM 59% | [5]; [17] 4% | [5]; [18] 21% | [5]; at 50.0 µM 26% | [6]; at 1.2 µM 4% | [6]; at 3.7 µM -1% | [6]; [17] 32% | [6]; at 11.0 µM 19% | [6]; at 33.0 µM 39% | [6]; [18] 60% | [6]; at 100.0 µM 47% | [7]; at 1.2 µM -1% | [7]; at 3.7 µM 8% | [7]; at 11.0 µM 41% | [7]; at 33.0 µM 50% | [7]; at 100.0 µM 58% | [8]; at 1.2 µM 0% | [8]; at 3.7 µM 10% | [8]; at 11.0 µM 44% | [8]; at 33.0 µM 44% | [8]; at 100.0 µM 54% | [9]; [17] 57% | [10]; at 1.2 µM 2% | [10]; at 3.7 µM 69% | [10]; at 11.0 µM 69% | [10]; at 33.0 µM 62%
active: [1]; at 100.0 µM 77% | [2]; at 100.0 µM 99% | [6]; at 50.0 µM 99% | [9]; [18] 89% | [9]; at 50.0 µM 75.2% | [10]; at 100.0 µM 86%

O=c1c2ccccc2nc(-c2cccc([N+](=O)[O-])c2)n1O
inactive: [11]; at 1.2 µM 17% | [11]; at 3.7 µM 45% | [12]; at 1.2 µM 12% | [12]; at 3.7 µM 21% | [12]; at 11.0 µM 60% | [13]; at 1.2 µM -9% | [13]; at 3.7 µM -5% | [13]; at 11.0 µM 13% | [13]; at 33.0 µM 35% | [13]; at 100.0 µM 65% | [14]; at 1.2 µM 13% | [14]; at 3.7 µM 21% | [14]; at 11.0 µM 52% | [1]; at 1.2 µM 14% | [1]; at 3.7 µM 19% | [1]; [17] 7% | [1]; at 11.0 µM 37% | [1]; at 33.0 µM 58% | [1]; at 100.0 µM 68% | [2]; at 1.2 µM 36% | [3]; [17] 26% | [4]; at 1.2 µM 6% | [4]; at 3.7 µM 15% | [4]; at 11.0 µM 33% | [4]; at 33.0 µM 46% | [4]; at 100.0 µM 51% | [5]; [17] -20% | [6]; at 1.2 µM -4% | [6]; at 3.7 µM 5% | [6]; at 11.0 µM 43% | [6]; at 33.0 µM 59% | [15]; at 1.2 µM 25% | [15]; at 3.7 µM 49% | [7]; at 1.2 µM 16% | [7]; at 3.7 µM 29% | [8]; at 1.2 µM 37% | [9]; [17] 21% | [10]; at 1.2 µM 37% | [10]; at 3.7 µM 64%
active: [11]; at 11.0 µM 83% | [11]; at 33.0 µM 91% | [11]; at 100.0 µM 91% | [12]; at 33.0 µM 84% | [12]; at 100.0 µM 90% | [14]; at 33.0 µM 85% | [14]; at 100.0 µM 90% | [1]; [18] 95% | [1]; at 50.0 µM 97.7% | [2]; at 3.7 µM 73% | [2]; at 11.0 µM 93% | [2]; at 33.0 µM 97% | [2]; at 100.0 µM 97% | [3]; [18] 97% | [3]; at 50.0 µM 98% | [5]; [18] 76% | [5]; at 50.0 µM 87.2% | [6]; [17] 71% | [6]; [18] 96% | [6]; at 50.0 µM 84.8% | [6]; at 100.0 µM 70% | [15]; at 11.0 µM 87% | [15]; at 33.0 µM 94% | [15]; at 100.0 µM 95% | [7]; at 11.0 µM 71% | [7]; at 33.0 µM 78% | [7]; at 100.0 µM 90% | [8]; at 3.7 µM 72% | [8]; at 11.0 µM 91% | [8]; at 33.0 µM 94% | [8]; at 100.0 µM 95% | [9]; [18] 98% | [9]; at 50.0 µM 98.1% | [10]; at 11.0 µM 88% | [10]; at 33.0 µM 92% | [10]; at 100.0 µM 92%

O=C(C(Cl)=C(N1CCCCC1)N1CCCCC1)C(Cl)Cl
active: [16]; [18] 99% | [1]; [18] 99% | [1]; at 50.0 µM 70.7% | [3]; [18] 99% | [3]; at 50.0 µM 85.2% | [5]; [18] 99% | [6]; [18] 99% | [9]; [18] 99% | [9]; at 50.0 µM 81.3%
inactive: [11]; at 1.2 µM 2% | [11]; at 3.7 µM 6% | [11]; at 11.0 µM 5% | [11]; at 33.0 µM 3% | [11]; at 100.0 µM 2% | [12]; at 1.2 µM -2% | [12]; at 3.7 µM 0% | [12]; at 11.0 µM -1% | [12]; at 33.0 µM -1% | [12]; at 100.0 µM 1% | [13]; at 1.2 µM 1% | [13]; at 3.7 µM 1% | [13]; at 11.0 µM 3% | [13]; at 33.0 µM 3% | [13]; at 100.0 µM 5% | [16]; at 1.2 µM 3% | [16]; at 3.7 µM 6% | [16]; [17] 69% | [16]; at 11.0 µM -2% | [16]; at 33.0 µM 5% | [16]; at 50.0 µM 64.4% | [16]; at 100.0 µM 3% | [1]; at 1.2 µM 2% | [1]; at 3.7 µM -2% | [1]; [17] 11% | [1]; at 11.0 µM -3% | [1]; at 33.0 µM -6% | [1]; at 100.0 µM -2% | [2]; at 1.2 µM -3% | [2]; at 3.7 µM -1% | [2]; at 11.0 µM 3% | [2]; at 33.0 µM -2% | [2]; at 100.0 µM -1% | [3]; [17] -6% | [4]; at 1.2 µM 2% | [4]; at 3.7 µM 4% | [4]; at 11.0 µM 3% | [4]; at 33.0 µM 1% | [4]; at 100.0 µM 9% | [5]; [17] 7% | [5]; at 50.0 µM 23.9% | [6]; at 1.2 µM -5% | [6]; at 3.7 µM 2% | [6]; [17] -5% | [6]; at 11.0 µM 9% | [6]; at 33.0 µM 4% | [6]; at 50.0 µM 68.1% | [6]; at 100.0 µM 2% | [15]; at 1.2 µM -1% | [15]; at 3.7 µM 1% | [15]; at 11.0 µM 2% | [15]; at 33.0 µM 2% | [15]; at 100.0 µM 2% | [7]; at 1.2 µM -2% | [7]; at 3.7 µM -4% | [7]; at 11.0 µM 2% | [7]; at 33.0 µM 0% | [7]; at 100.0 µM 1% | [8]; at 1.2 µM -50% | [8]; at 3.7 µM -3% | [8]; at 11.0 µM -2% | [8]; at 33.0 µM -4% | [8]; at 100.0 µM -1% | [9]; [17] 48% | [10]; at 1.2 µM -2% | [10]; at 3.7 µM 1% | [10]; at 11.0 µM -2% | [10]; at 33.0 µM -15% | [10]; at 100.0 µM -1%
